# Records with an inconclusive call do not appear. A call without a number means that no potency is given here. Unmarked numbers belong to inactive results. The source made the active and inactive calls. The call rests on the fitted dose curve; in most records, active means well fitted cell-killing curve with a large enough effect in the repeat runs; inconclusive means weak or mixed curves, or effect the other way; inactive means no such curve, though single readings can be large or run the other way.
# Test: Caspase-3/7 induction in CHO-K1 cells by small molecules, qHTS cell viability counter screen (AID 1346979); further: nearly all actives have a fitted effect of over 35% in size
# Conditions: CellTiter-Fluor fluorescence, 17 h; series mostly up to 92.4 µM
# Text: National Center for Advancing Translational Sciences [NCATS]
# NIH Chemical Genomics Center [NCGC]
# U.S. Environmental Protection Agency [EPA]
# National Institutes of Environmental Health Sciences [NIEHS]
# National Toxicology Program [NTP]
# U.S. Food and Drug Administration [FDA]
# Apoptosis is a process of programmed cell death and plays a central role in the development of multicellular organisms. It is a highly regulated process and induces cell death by activating caspases, which are the members of cysteine aspartic acid-specific protease (caspase) family. Caspases involved in apoptosis are classified by their mechanism of action as initiator caspases (caspase-2, -8, -9 and -10) and executioner caspases (caspase-3, -6, and -7). Inhibition of apoptosis results in number of cancers, autoimmune diseases, inflammatory diseases and viral infection. To identify small molecule compounds that induce apoptosis, a homogeneous, luminescent Caspase-Glo 3/7 assay was used. Wild type CHO-K1 cells were used to screen Tox21 libraries for identifying caspase-3/7 activity inducers. Also cytotoxicity of the compounds was tested in parallel by measuring the cell viability using CellTiter-Fluor assay system in the same wells.
# Tox21 Assay Protocol Summary:
# CHO-K1 cells were dispensed at 1,500 per well in 5uL of culture medium into white solid bottom 1536-well plates (Corning Life Sciences, Corning, NY) using a Multidrop Combi (Thermo Scientific, Waltham, MA) dispenser. The assay plates were incubated at 37 C and 5% CO2 for 5hr, and then 23nL of compounds dissolved in DMSO and positive control were transferred using a Pintool station (Wako, San Diego, CA). The assay plates were incubated at 37C and 5% CO2 for 17hr. For cytotoxicity read, after 16hr incubation at 37C, 1uL CellTiter-Fluor reagent (Promega Corporation, Madison, WI) was added to each well of the assay plates using Flying Reagent Dispenser (FRD, Aurora Discovery, San Diego, CA). After 1hr incubation at 37C and 5% CO2, the fluorescence signal was quantified using a ViewLux plate reader (PerkinElmer, Shelton, CT).
Compound,Potency,"activity change, negative = cytotoxicity"
CCCC(=O)C(CC)Sc1ccoc1C (stereo not given),inactive,
NNC(=O)CCCCC(=O)NN,inactive,
CO/N=C(\C(=O)O)c1csc(NC(=O)CCl)n1,inactive,
CC(=O)Nc1ccc(OCCOCCOc2ccc(NC(C)=O)cc2)cc1,inactive,
CC(=O)SC[C@@H](C)C(=O)N1CCC[C@H]1C(=O)N[C@@H](Cc1ccccc1)C(=O)O,inactive,
C[n+]1ccccc1/C=N/O,inactive,
CN1C(CCl)Nc2cc(Cl)c(S(N)(=O)=O)cc2S1(=O)=O (stereo not given),inactive,
CCC(C)c1nccnc1OC (stereo not given),inactive,
Cc1ccc2cccnc2c1,inactive,
C[Si](C)(C)O[Si](O)(O)O,inactive,
N#Cc1ccccc1C#N,inactive,
O=S(=O)(O)c1cc(I)c(O)c2ncccc12,inactive,
CCOCCOCCOC(C)=O,inactive,
C=C(C)C(=O)OCCOC1CC2CC1C1C=CCC21 (stereo not given),inactive,
CC[N+](C)(CC)CC,inactive,
NC[C@H]1O[C@H](O[C@H]2[C@H](O)[C@@H](O[C@H]3O[C@H](CO)[C@@H](O)[C@H](N)[C@H]3O)[C@H](N)C[C@@H]2N)[C@H](N)[C@@H](O)[C@@H]1O,,1.7% [at 19 µM]
O=C1c2ccccc2C(=O)N1CO,inactive,
NNC(=O)OCc1ccccc1,inactive,
O=C(O)/C=C(\CC(=O)O)C(=O)O,inactive,
CCOC(=O)CN1CCCC1=O,inactive,

Compound,Potency,"activity change, negative = cytotoxicity"
COCc1nnc(-c2ccc[n+]([O-])c2)n1-c1c(Cl)c(Cl)cc2[nH]c(=O)c(=O)[nH]c12,inactive,
CCCCN=C(N)N=C(N)N,inactive,
CCCC[O][Al]([O]CCCC)[O]CCCC,inactive,
CCCCN(CCCC)CCCCCCN(CCCC)CCCC,inactive,
CC(=O)c1ccc(O)c(C(N)=O)c1,inactive,
CCN1CCN(C(=O)N[C@@H](C(=O)N[C@@H]2C(=O)N3C(C(=O)O)=C(CSc4nnnn4C)CS[C@H]23)c2ccc(O)cc2)C(=O)C1=O,inactive,
O=C(OOC(=O)c1ccccc1)c1ccccc1,inactive,
CCN(CC)CC,inactive,
CC(C)OC(=O)C(C(=O)OC(C)C)=C1SC=CS1,inactive,
O=C(CCBr)N1CCN(C(=O)CCBr)CC1,inactive,
C=CCN(CC=C)CC=C,inactive,
CC(=O)c1c(C)cc(C(C)(C)C)cc1C,inactive,
COC(=O)c1ccc(NC(C)=O)cc1OC,inactive,
O=C1CCCc2c(O)cccc21,inactive,
COC(=O)c1cc(Cl)c(NC(C)=O)cc1OC,inactive,
COC(=O)/C=C(\C)CCC=C(C)C,inactive,
CCCCN1C(=O)c2ccccc2C1=O,inactive,
CCCCCCCCCCCC(C)=O,inactive,
Nc1ccc(C(=O)NCC(=O)O)cc1,inactive,
Cc1cc2c(cc1CC(=O)c1sccc1S(=O)(=O)Nc1onc(C)c1Cl)OCO2,inactive,

# Source: PubChem BioAssay (Tox21)
